Assay results taken from PubChem BioAssay AID504850 (National Center for Advancing Translational Sciences (NCATS), 2011).
In all, about 2,300 compounds went through this assay and about 1,200 (52%) were called active. Not shown: some 34% with an inconclusive outcome. So high a share suggests a set chosen from earlier hits. This is one part of the list. Unmarked numbers belong to inactive results. Calls follow the shape of the dose curve; as a rule, active = well fitted inhibition curve with a large enough effect; inconclusive = small, poorly fitted or top-dose-only effect, or effect the other way; inactive = no such curve, though single readings can be large or run the other way.

experiment: Confirmation screen for delayed death inhibitors of the malarial parasite plastid, 48 hour incubation; also: nearly all actives have a fitted effect of over 65% in size; conditions: P. falciparum-infected erythrocytes, luciferase growth; series mostly up to 28.7 µM; activity change, negative = inhibition: at the top concentration
Outline: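 Single-generation (48 h, 37 C) exposure of integrated firefly luciferase-reporter P. falciparum in red cells, 0.1% parasitemia at 2% hematocrit, Albumax-supplemented RPMI. Falling luciferase signal marks parasite growth inhibition.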
% is scaled to controls: 0 for no effect and ±100 for the full control effect; potency is read from the fitted curve at half-maximal effect.

Row | SMILES | Potency | activity change, negative = inhibition [%]
1 | CC(=O)N1CCc2cc(S(=O)(=O)NCCC(=O)N3CCN(c4ccccn4)CC3)ccc21 | 11.2 µM (active) | 
2 | Cc1ccc(S(=O)(=O)N2CCN(C(=O)c3ccc(Br)o3)CC2)c(C)c1 | 10 µM (active) | 
3 | COC(=O)[C@@]1(Cc2ccc(F)cc2)[C@@H]2[C@@H](CC(=O)[C@H]2CC(=O)C(=O)N(C)C)CN1C(=O)c1ccccc1 | 11.2 µM (active) | 
4 | O=C(Nc1ccccc1)N1CCC(O)(c2cccc(C(F)(F)F)c2)CC1 | 11.2 µM (active) | 
5 | COc1cc(C2Oc3ccccc3C=C2[N+](=O)[O-])cc(OC)c1OC (configuration not stated) | 14.1 µM (active) | 
6 | CSc1ccccc1OCc1cc(C(=O)NCCCn2nc(C)cc2C)no1 | 15.8 µM (active) | 
7 | O=C(O)c1cc(-c2ccc3ccccc3c2)nc2ccc(F)cc12 |  | -26.3
8 | Cc1ccc(C(=O)N/C(=C\c2ccc(-c3ccc(Cl)cc3)o2)C(=O)NCCCN(C)C)cc1 | 3.98 µM (active) | 
9 | Cc1ccc(C)c(N2CCN(S(=O)(=O)c3ccc4c(c3)NC(=O)CS4)CC2)c1 | 11.2 µM (active) | 
10 | Cc1cc(OCC(=O)N2CCCC2)cc(C)c1Cl |  | -29.2
11 | O=C(Nc1ccccc1C(=O)Nc1ccccc1C(=O)O)c1ccccc1 |  | -29.2
12 | Cn1c(/C=C/c2ccc(Cl)cc2)c([N+](=O)[O-])c(=O)n(C)c1=O | 7.94 µM (active) | 
13 | CC1CCCN(Cc2c(O)ccc3c(=O)c(-c4nc5ccccc5s4)c(N)oc23)C1 (configuration not stated) | 0.316 µM (active) | 
14 | COCCNC(=O)c1cccc(OC2CCN(Cc3ccc(C(C)C)cc3)CC2)c1 | 14.1 µM (active) | 
15 | COc1ccc2[nH]cc(CCCN3C(=O)c4ccccc4C3=O)c2c1 |  | -25.1
16 | CC(=O)N(C)C1=C(N2CCOCC2)C(=O)c2ccccc2C1=O | 0.631 µM (active) | 
17 | O=C(CSc1nc2ccccc2n1-c1ccccc1)Nc1ncc(Cl)cc1Cl | 11.2 µM (active) | 
18 | O=C(CCl)Nc1ccc(Sc2ccc(NC(=O)CCl)cc2)cc1 | 2.51 µM (active) | 
19 | O=C(NCCCn1ccnc1)C(=O)NCC1OCCN1S(=O)(=O)c1ccc(F)cc1 (configuration not stated) |  | -13.4
20 | CCOc1ccc(NC(=O)C[n+]2ccc(N(C)C)cc2)cc1 | 2.51 µM (active) | 
21 | O=C1C2CCCN2C(c2ccccc2)N1c1ccc(Cl)cc1 (configuration not stated) |  | -19.3
22 | O=C(Cn1ncc2c3ccccc3n(Cc3cccc(Cl)c3)c2c1=O)NCc1ccccn1 | 14.1 µM (active) | 
23 | Cc1[nH]c(=O)c(C(=O)/C=C/c2ccccc2)c2c1CCCC2 | 6.31 µM (active) | 
24 | Cc1ccnc(NCc2cccc3ccccc23)c1 | 12.6 µM (active) | 
25 | Clc1ccc2nc(-c3ccccn3)c(Nc3ccc4c(c3)OCO4)n2c1 | 11.2 µM (active) | 
26 | COc1cccc(CN(C(=O)c2ccccc2Br)C2CCS(=O)(=O)C2)c1 (configuration not stated) | 15.8 µM (active) | 
27 | COc1ccc2[nH]c3c(NCCN(C(C)C)C(C)C)ncnc3c2c1 | 5.62 µM (active) | 
